High-throughput results from PubChem.
The entries come from a sample that favours hits as a whole.
mut p53 react: mutant p53 pathway re-activators, primary screen, cell-based, SW480, luciferase, single point, HTS; SW480 PUMA-promoter luciferase, p53 mutant reactivation; activation, % at 9.98 µM; 1.5% of 28,000 active; AID 624151, 2012; in the data active = activation above about 52%; inconclusive = no clear call, values can overlap the other calls
NOMO-1 viab: NOMO-1 AML cell viability reduction, primary screen, STK33 inhibitor project, CellTiter-Glo luminescence | NOMO-1 AML viability, 72 h | inhibition, % (test concentration not listed) | 7.5% of 37,000 active; in the data active = inhibition above about 80%; inconclusive = no clear call, values can overlap the other calls
STK33 inh: STK33 kinase inhibitors, primary screen, biochemical, luminescence, ADP-Glo, MBP substrate. inhibition, % at 12.5 µM. Serine/threonine-protein kinase 33 (Homo sapiens), Q9BYT3. 0.44% of 27,000 active. AID 2322, 2010; in the data active = inhibition above about 20%; inconclusive = no clear call, values can overlap the other calls
Target sequence (Q9BYT3 whole entry, looked up): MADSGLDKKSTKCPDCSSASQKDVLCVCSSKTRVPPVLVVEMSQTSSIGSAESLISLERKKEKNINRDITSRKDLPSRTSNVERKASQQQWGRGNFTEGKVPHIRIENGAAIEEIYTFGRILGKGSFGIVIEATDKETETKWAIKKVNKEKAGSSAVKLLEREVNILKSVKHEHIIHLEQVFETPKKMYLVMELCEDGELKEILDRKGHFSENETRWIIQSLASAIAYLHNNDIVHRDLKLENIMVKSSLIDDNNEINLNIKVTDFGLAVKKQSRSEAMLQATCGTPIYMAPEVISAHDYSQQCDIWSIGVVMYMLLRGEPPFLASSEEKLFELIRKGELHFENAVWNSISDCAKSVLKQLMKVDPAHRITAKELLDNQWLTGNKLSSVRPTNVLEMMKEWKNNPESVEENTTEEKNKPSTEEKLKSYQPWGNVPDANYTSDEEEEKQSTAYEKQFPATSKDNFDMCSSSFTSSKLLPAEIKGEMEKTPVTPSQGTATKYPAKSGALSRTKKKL
ID4 binder: binders of human ID4 protein, primary screen, biochemical, small molecule microarray, single point; DNA-binding protein inhibitor ID-4 (Homo sapiens), P47928; Flag-ID4 binding, fluorescence F/B; calls only; 1.2% of 31,000 active; AID 624137, 2012; call rule not given here;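 also: a binder raises fluorescence above local background on the spot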
* hit, by the source's call; i = inactive; u = inconclusive; x = no result given; + = active, no number.

SMILES | mut p53 react | NOMO-1 viab | STK33 inh | ID4 binder
COc1ccccc1/C=C(\C#N)c1ccc(C)cc1 | x | 17 | x | x
C[C@@H]1CN([C@H](C)CO)C(=O)c2cccc(NC(=O)NC3CCCCC3)c2O[C@@H]1CN(C)Cc1ccc(C(=O)Nc2ccccc2N)cc1 | x | 127* | x | x
C[C@H]1CN([C@@H](C)CO)C(=O)c2cc(-c3ccccc3F)cnc2O[C@H]1CN(C)Cc1cccc(F)c1 | 4 | x | x | i
COc1ccccc1CC(=O)Nc1ccc(-c2nc3ccccc3[nH]2)cc1 | x | 135* | x | x
C[C@@H]1CN([C@@H](C)CO)C(=O)Cc2cc(NC(=O)Nc3ccccc3)ccc2O[C@H]1CN(C)CC1CC1 | 6 | x | x | i
Cc1ccc(S(=O)(=O)NC(Cc2c[nH]c3ccccc23)C(=O)O)cc1 (stereo unspecified) | -5 | -9 | -2 | i
C[C@@H]1CC[C@]2(C)[C@H](CC[C@@H](O)[C@]2(C)O)[C@@]1(C)CC/C(=C/CO)CO | 17 | x | 1 | x
O=C1CCC(O)c2cccc(O)c21 (stereo unspecified) | 12 | 7 | -5 | i
CC(C)(C)c1cc(/C=C(\C#N)C(N)=S)cc(C(C)(C)C)c1O | -70 | 118* | 12 | i
CCN(CC)C(=S)C(=O)Nc1cc(C(F)(F)F)cc(C(F)(F)F)c1 | x | 109* | x | x
C[C@H](CO)N1C[C@H](C)[C@H](CN(C)Cc2ccc(Cl)c(Cl)c2)Oc2ccc(NC(=O)Nc3ccccc3)cc2CC1=O | x | 116* | -4 | x
N#Cc1c(NC(=O)Cn2c(=O)oc3cc(Br)ccc32)sc2c1CCCC2 | 7 | 21 | -1 | i
COc1ccc(C(Nc2cccc(C)n2)c2ccc3ccc(C)nc3c2O)c(OC)c1OC (stereo unspecified) | -20 | 96* | 5 | i
COc1ccc(C)cc1NC(=O)CNS(=O)(=O)c1cc(Cl)ccc1Cl | 4 | 15 | 0 | i
C[C@H]1CN([C@@H](C)CO)C(=O)c2cccc(NC(=O)Nc3ccc(F)cc3)c2O[C@@H]1CN(C)Cc1ccc(Cl)c(Cl)c1 | x | 109* | x | x
CSc1ccccc1NC(=O)CN(C)S(=O)(=O)c1ccc(Br)cc1 | -9 | -15 | 0 | i
C[C@@H]1CCCCO[C@H](CN(C)Cc2ccncc2)[C@@H](C)CN([C@H](C)CO)C(=O)c2cc(NC(=O)CCCCCC(=O)Nc3ccccc3N)ccc2O1 | x | 14 | x | x
CNC[C@H]1Oc2c(NC(=O)c3cnccn3)cccc2C(=O)N([C@H](C)CO)C[C@H]1C | 8 | -2 | x | i
CCN(CC(=O)Nc1cccc(OC)c1)S(=O)(=O)c1ccc(C)cc1 | 0 | -15 | -4 | i
Cc1noc(C)c1NC(=O)Nc1ccc2c(c1)C(=O)N([C@@H](C)CO)C[C@H](C)[C@@H](CN(C)C(=O)C1CCCCC1)OCCCC[C@H](C)O2 | 8 | x | x | i
Cc1ccc(S(=O)(=O)Nc2ccc3c(c2)CC(=O)N([C@H](C)CO)C[C@H](C)[C@H](CN(C)Cc2ccc(Oc4ccccc4)cc2)O3)cc1 | x | 111* | 8 | x
CCOC(=O)c1c(NC(=O)CSc2nc3ccccc3c(=O)[nH]2)sc2c1CCCC2 | -9 | 107* | 0 | i
C[C@@H]1CN([C@@H](C)CO)C(=O)c2cc(NS(=O)(=O)c3ccc(Cl)cc3)ccc2O[C@@H]1CN(C)Cc1ccc(-c2ccccc2)cc1 | -7 | 123* | x | x
C(=Nc1cccc2ccccc12)c1c[nH]c2ccccc12 | x | 72 | x | x
COc1ccc(NC(=O)CN(c2cc(Cl)c(Cl)cc2Cl)S(C)(=O)=O)cc1Cl | -2 | 38 | 0 | i
SMILES | mut p53 react | NOMO-1 viab | STK33 inh | ID4 binder
COc1ccc(NC(=O)N(C)C[C@H]2Oc3c(NC(=O)Nc4ccc(C(F)(F)F)cc4)cccc3C(=O)N([C@@H](C)CO)C[C@H]2C)cc1 | x | 88* | x | x
C[C@@H]1CN([C@@H](C)CO)C(=O)c2cccc(NC(=O)Nc3ccc4c(c3)OCO4)c2O[C@H]1CN(C)Cc1ccc(Cl)c(Cl)c1 | x | 102* | x | x
COc1ccc2nc(SCC(=O)Nc3ccc(F)c(Cl)c3)[nH]c2c1 | 21 | 11 | 1 | i
Cc1ccc(S(=O)(=O)N(C)C[C@@H]2Oc3ccc(NC(=O)Cc4cn(C)c5ccccc45)cc3CC(=O)N([C@H](C)CO)C[C@H]2C)cc1 | x | 20 | 2 | x
CCOC(=O)CSc1c(-c2cccs2)[nH]c2ccccc12 | x | 139* | x | x
COc1cc(CO)ccc1OCC(=O)Nc1ccc(C)cc1 | 47 | 13 | -3 | i
C[C@H](CO)N1C[C@H](C)[C@H](CN(C)Cc2ccc(Cl)c(Cl)c2)Oc2ccc(NC(=O)Nc3ccc4c(c3)OCO4)cc2CC1=O | x | 94* | x | x
C[C@H]1CN([C@@H](C)CO)C(=O)Cc2cc(NC(=O)C3CC3)ccc2O[C@@H]1CN(C)Cc1ccc(C(=O)Nc2ccccc2N)cc1 | x | 55 | x | x
CCC(=O)N(C)C[C@H]1Oc2ncc(C#Cc3ccncc3)cc2C(=O)N([C@H](C)CO)C[C@H]1C | 4 | x | x | i
C[C@@H]1CN([C@@H](C)CO)C(=O)c2cccc(NC(=O)Nc3ccc(F)cc3)c2O[C@H]1CN(C)Cc1ccc2c(c1)OCO2 | x | 113* | x | x
C[C@@H]1CN([C@H](C)CO)C(=O)c2cc(NS(=O)(=O)c3ccc(Cl)cc3)ccc2O[C@@H]1CN(C)Cc1ccc(C(F)(F)F)cc1 | x | 116* | x | x
COc1ccc(NC(=O)N(C)C[C@@H]2OCCCC[C@@H](C)Oc3ccc(NS(=O)(=O)c4cccs4)cc3C(=O)N([C@H](C)CO)C[C@@H]2C)cc1 | x | 15 | 2 | x
Cc1ccc(S(=O)(=O)Nc2ccc3c(c2)C(=O)N([C@@H](C)CO)C[C@@H](C)[C@H](CN(C)Cc2ccc(Cl)c(Cl)c2)O3)cc1 | x | 89* | x | x
CSc1nsc(SCC(=O)c2ccc([N+](=O)[O-])cc2)n1 | -17 | 19 | 2 | i
N#C/C(=C\c1ccc(O)c(O)c1)C(=O)c1ccc(O)c(O)c1 | 7 | 46 | 31* | i
Cc1ccc2nc(N3CCN(c4cccc(C)c4C)CC3)c(-n3nc(C)cc3C)nc2c1 | -1 | x | x | i
Cc1ccc(S(=O)(=O)N(C)C[C@@H]2Oc3ncc(C#Cc4ccc(C(F)(F)F)cc4)cc3C(=O)N([C@H](C)CO)C[C@@H]2C)cc1 | x | x | -3 | x
CC(=O)Nc1ccc(OCC(O)CNC2CCCC2)cc1 (stereo unspecified) | -4 | -7 | -11 | i
C[C@H](CO)N1C[C@H](C)[C@H](CN(C)S(=O)(=O)c2cccs2)Oc2ccc(NC(=O)Nc3ccc(C(F)(F)F)cc3)cc2CC1=O | x | 123* | 4 | x
